About 760 (0.21%) of roughly 370,000 compounds were called active. The sample holds actives, similar compounds and a random draw of the others, so the mix is not that of the screen. Values without a mark were called inactive.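 The calls were made as follows: active = inhibition above a per-campaign cutoff: mean of compounds within control limits plus 3 SD (cut at about 15% in these data); inactive = the rest.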

The target in the assay is Fibrinogen beta chain (Homo sapiens) (UniProt P02675). Nature of the assay: small molecules displacing Tn6 from DD(E) complex – biochemical, fluorescence polarization, human fibrin, Tn6 probe, primary screen (AID 720509).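 Also: 0% = median of all compound wells on the plate and 100% = blocking peptide control.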 The conditions noted are these: Fibrin DD(E) TRITC-Tn6 fluorescence polarization displacement; at 8.3 µM; hits give high values.
Sequence of Fibrinogen beta chain (Homo sapiens) (P02675 whole entry, looked up): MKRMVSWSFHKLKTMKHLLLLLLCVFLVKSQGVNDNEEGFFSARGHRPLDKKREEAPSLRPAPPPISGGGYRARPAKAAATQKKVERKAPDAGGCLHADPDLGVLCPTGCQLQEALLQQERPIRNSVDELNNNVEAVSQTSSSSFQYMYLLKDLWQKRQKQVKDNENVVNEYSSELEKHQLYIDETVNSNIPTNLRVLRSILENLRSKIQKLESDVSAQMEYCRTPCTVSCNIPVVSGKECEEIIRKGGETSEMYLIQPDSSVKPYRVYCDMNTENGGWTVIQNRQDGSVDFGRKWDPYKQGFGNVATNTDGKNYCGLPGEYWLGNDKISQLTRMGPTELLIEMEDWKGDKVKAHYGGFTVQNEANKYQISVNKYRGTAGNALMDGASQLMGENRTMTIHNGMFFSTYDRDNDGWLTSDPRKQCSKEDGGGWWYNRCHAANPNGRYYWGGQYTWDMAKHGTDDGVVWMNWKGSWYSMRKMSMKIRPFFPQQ
As a reminder, the inhibition is the change of the read-out against control, counted positive when it falls. Turning to `O=C(Cc1c(Cl)cccc1Cl)NC1CC1`, the inhibition is 6.01%.

`CCOC(=O)N1CCC(NC(=O)C(NS(=O)(=O)c2ccc3c(c2)CCN3C(=O)CC)C(C)C)CC1` (centres undefined): the inhibition was 0.83%.

With `COc1ccc(Nc2nc(-c3cccnc3)nc3ccccc23)cn1`, the inhibition is 15.3% (active).

Consider `C=CCNC(=S)N1CCN(CCN=Cc2c(C)[nH]n(-c3ccc([N+](=O)[O-])cc3)c2=O)CC1`, for which the inhibition was -4.37%.

Turning to `O=C(NNc1cc(Cl)cc(Cl)c1)c1c(F)cccc1Cl`, the inhibition was 1.43%.

On to `CC(C)c1cc(NCc2ccccn2)n2c(nc3ccccc32)c1C#N`, for which the inhibition was 5.58%.

Take `COc1ccc(N2C(=O)NC(NS(=O)(=O)c3ccc(Cl)cc3)(C(F)(F)F)C2=O)cc1` (centres undefined): the inhibition is 16.5% (active).

For `Oc1ccc(N=Cc2sc3ccccc3c2Cl)cc1`, the inhibition was 36.1% (active).

In the case of `Cc1cccc(N(C(=O)c2csnn2)C(C(=O)NCc2ccccc2)c2ccncc2)c1` (centres undefined), the inhibition was 1%.

Turning to `CC(C)(C)c1cc(=O)n2c(nc3ccccc32)[nH]1`, the inhibition was -1.54%.

In the case of `CC(C)(C)OC(=O)C[C@@H]1C/C=C\C[C@@H](CC(=O)N[C@@H](CO)Cc2ccccc2)C(=O)N2CCC[C@H]2COC1=O`, the inhibition is -2.9%.

On to `CCCN(CC(=O)Nc1ccc(OC)c(OC)c1)CC(=O)Nc1ccc(F)c(F)c1F`, for which the inhibition was 7.52%.

As to `Cc1ccc(NC(=O)CN2CCc3ccccc3C2)cc1`, the inhibition was 15.8% (active).

On to `Cn1c(SCC(=O)NC2CCCCC2)nnc1-c1ccc(N)cc1`, for which the inhibition was 1.64%.

Turning to `COC(=O)C(=Nc1ccccc1)/C(C(=O)C(=O)N(C)c1ccccc1)=C(\O)c1ccc(Cl)cc1`, the inhibition was -4.47%.

In the case of `C=CC(COCc1ccccc1)N(CC(=O)OC)S(=O)(=O)c1cc(Br)ccc1OC` (centres undefined), the inhibition was -3.84%.

On to `CCC1CCCCN1S(=O)(=O)Cc1ccccc1Cl` (centres undefined), for which the inhibition is -7.39%.

As for `Cc1sc2ncn(CC(=O)NCCCC(=O)N(C)Cc3ccccc3)c(=O)c2c1C`, the inhibition is 6.86%.

As to `Cc1cc(C)c2nc(N3CCC(C(=O)NCCN4CCOCC4)CC3)sc2c1`, the inhibition is -1.61%.

As to `COc1ccc(CNc2c(CO)cnc3c2cnn3C)cc1`, the inhibition is -2.59%.

As for `COc1cc(C(=S)N2CCOCC2)cc(OC)c1OC(=O)c1cc([N+](=O)[O-])c(C)c([N+](=O)[O-])c1`, the inhibition is -2.56%.

For the compound `COc1ccc(NC(=S)N2N=CCC2c2ccccc2)cc1` (centres undefined), the inhibition is 4.08%.

For the compound `Cc1c(C(=O)N(C)CCc2cnn(C)c2)oc2c(F)cccc12`, the inhibition was 3.62%.

As to `Nc1nc(SCC(=O)NNc2c(Cl)cc(Cl)cc2Cl)n[nH]1`, the inhibition was 8.94%.

As to `O=[N+]([O-])c1ccccc1N/N=C1\CCc2ccccc21`, the inhibition was -1.87%.

Take `O=C(Nc1ccc2cn[nH]c2c1)c1ccc(S(=O)(=O)N2CCOCC2)cc1`: the inhibition was 3.58%.

With `C[C@@H]1CN([C@H](C)CO)C(=O)CCCn2cc(nn2)CO[C@H]1CN(C)S(=O)(=O)c1ccc(Oc2ccccc2)nc1`, the inhibition is -1.11%.

With `COc1ccc(C2/C=C\CN(S(=O)(=O)c3cccs3)CC(=O)N2Cc2ccc(F)cc2)cc1` (centres undefined), the inhibition was -0.69%.

For the compound `O=c1cc(Cn2nnc(-c3ccc(Cl)cc3)n2)nc2sccn12`, the inhibition is 16.1% (active).

For `CN(CC(=O)Nc1ccccc1Cl)C(=O)c1ccccc1SCC(=O)N1CCCC1`, the inhibition is -6.29%.

On to `O=C(NCCCn1ccnc1)C1CCCN(S(=O)(=O)c2cc(Cl)ccc2Cl)C1` (centres undefined), for which the inhibition is 1.05%.

As to `Cc1cc(=O)[nH]c(SCC(=O)Nc2ccc(F)cc2F)n1`, the inhibition is -5.08%.

As to `COC(=O)[C@]12C[C@H](CC(=O)NCc3cccc(C(F)(F)F)c3)C(=O)N(Cc3ccc4c(c3)OCO4)C1=C[C@H](COCc1ccccc1)O[C@@H]2C`, the inhibition was -3.35%.

As to `Cc1nnc2n1N=C(c1ccc3c(c1)NC(=O)CO3)CS2`, the inhibition was 0.86%.

Regarding `CN(C)CCCn1c(N)c(C#N)c2nc(C#N)c(C#N)nc21`, the inhibition is 15.8% (active).

For the compound `COc1c(C)cc(C(O)c2ncc(-c3cccc(C(F)(F)F)c3)[nH]2)cc1C` (centres undefined), the inhibition is 8.36%.

On to `Cc1ccc(-c2nc(C)sc2CC(=O)O)cc1`, for which the inhibition is 16.2% (active).

Consider `O=C(C(NS(=O)(=O)c1cccc2nsnc12)c1ccccc1)N1CCN(c2ccccc2)CC1` (centres undefined), for which the inhibition is 8.08%.

As to `CC(C)CN1CC(C)C(=O)N(c2ccccc2)C1=S` (centres undefined), the inhibition is 11.7%.

Take `Cc1cccc(C)c1N1CCN(S(=O)(=O)N2CCOCC2)CC1`: the inhibition was -1.95%.

For the compound `COc1ccc(C(=O)C2CCCN(S(=O)(=O)c3cccc(C)c3)C2)c(C)c1` (centres undefined), the inhibition is -7.45%.

Turning to `Cc1cc([N+](=O)[O-])nn1Cc1ccc(F)cc1`, the inhibition is -0.46%.

`Cc1ccc(-c2nn(-c3ccccc3)cc2/C=C/C(=O)Nc2cccc(S(N)(=O)=O)c2)cc1`: the inhibition is 52% (active).

`O=C(c1ccc(F)cc1)c1cn(Cc2ccc(F)cc2)c2cc3c(cc2c1=O)OCCO3`: the inhibition was -1.55%.

With `CC(=O)N/C(=C\c1ccc(F)cc1)C(=O)NC(Cc1ccccc1)C(=O)O` (centres undefined), the inhibition is 2.99%.

Consider `CCOC(=O)N1CCN(Cc2nc3cc(NC(=O)CC)ccc3n2CC)CC1`, for which the inhibition was -8.37%.

For the compound `COC(C/C=C/C(=O)[C@@H](C)OCc1ccccc1)OC`, the inhibition is 5.15%.

Regarding `O=C(NCCCNc1ccc([N+](=O)[O-])cc1Cl)c1ccccc1F`, the inhibition is 0.76%.

Consider `C[C@@H]1ON(C)[C@H]2C[C@H]3c4cc(N5CCN(C)CC5)ccc4CCN3C(=O)[C@@H]12`, for which the inhibition is -3.94%.

As for `CCc1ccc(NC(=O)CN2CCC(C(=O)c3ccc(OC)cc3)CC2)cc1`, the inhibition is 3.02%.

For `N#Cc1ccc(S(=O)(=O)NCC(=O)OCC(=O)NCCc2ccccc2)cc1`, the inhibition was -8.48%.

In the case of `CCN(CC)P(=O)(C(NC(=O)OC)C(F)(F)C(F)(F)C(F)(F)C(F)F)N(CC)CC` (centres undefined), the inhibition was 0.37%.

As for `Cc1ccc(S(=O)(=O)NC2(C(F)(F)F)NC(=O)N(CCc3ccccc3)C2=O)cc1` (centres undefined), the inhibition was 1.91%.

`CCOc1cccc(-c2nnc(SCC(=O)NC3CC3)n2C)c1`: the inhibition was 6.34%.

As to `C=C1CCC(N(O)c2cc(C)on2)C(=C)CCC2C1CC2(C)C` (centres undefined), the inhibition was -5.24%.

With `Cc1cc(C)c2nc(NC(=O)C3CCCO3)sc2c1` (centres undefined), the inhibition is 15.3% (active).

In the case of `C[C@@H]1CN([C@H](C)CO)S(=O)(=O)c2ccc(C#CC3CCCCC3)cc2O[C@H]1CN(C)C(=O)Cc1ccncc1`, the inhibition was 2.11%.

Regarding `O=C(CCN1C(=O)[C@H]2CC=CC[C@H]2C1=O)NCc1nc(-c2ccccc2)no1`, the inhibition was 1.52%.

Take `COC(=O)[C@@H]1CCCN1C(=O)c1cc(COc2cccc3cccnc23)on1`: the inhibition is 7.18%.

On to `Cc1nc(-c2ccc(F)cc2)c(CC(=O)N2CCN(S(=O)(=O)c3ccc(F)cc3)CC2)s1`, for which the inhibition is -5.03%.

Consider `O=C(NCc1ccccc1)c1cccc(NC(=O)C2CCCCC2)c1`, for which the inhibition was 3.16%.

On to `CCOc1ccc(C(=O)Nc2cc(Cl)ccc2-n2cncn2)cc1OC`, for which the inhibition is 2.72%.

`CCOCC(=O)NCc1ccc2c(c1)cc(C)n2C`: the inhibition was 22.7% (active).

Take `O=S(=O)(Nc1ccc(-n2cnnn2)cc1)c1ccc(Cl)cc1`: the inhibition is -1.46%.

Consider `Cc1cc(=O)oc(C)c1C(=O)Nc1cnc2ccccc2c1`, for which the inhibition was -3.11%.

Turning to `Cc1cc(NS(=O)(=O)c2ccc(NC(=O)CSc3nnc(-c4ccc(C(C)(C)C)cc4)n3Cc3ccco3)cc2)nc(C)n1`, the inhibition is 6.53%.

In the case of `COc1ccc(C(=O)OCc2cc(=O)n3ccsc3n2)cc1F`, the inhibition is -0.34%.

Turning to `O=C(OCc1cc(=O)n2ccsc2n1)C1(c2ccc(Cl)cc2)CC1`, the inhibition is 4.84%.

On to `CC(C)N(c1ccccc1)c1ncnc(NCCC(=O)O)c1[N+](=O)[O-]`, for which the inhibition is 0.23%.

`O=C(NCCNc1ccccc1[N+](=O)[O-])c1ccccc1F`: the inhibition was 16.1% (active).

As for `Cc1cc2cc(CNC(=O)c3ccc(S(=O)(=O)N4CCOCC4)cc3)ccc2[nH]1`, the inhibition was 16% (active).

Take `CCc1nc2ccccc2c(C(=O)OC2CCCCC2=O)c1C` (centres undefined): the inhibition is -0.37%.

Take `Cc1ccc(CNC(=O)COc2ccc3c(c2)CCC3)cc1`: the inhibition is -1.34%.

On to `CCCCNC(=O)c1ccccc1NC(=O)c1ccccc1N(C)S(C)(=O)=O`, for which the inhibition is 2.47%.

Turning to `Cc1cc2ccccc2n1CCNC(=O)COc1ccc2ccccc2c1`, the inhibition is 52.5% (active).

Regarding `Cc1ccccc1OCC(=O)Nc1nnc(S(=O)(=O)N2CCCC2)s1`, the inhibition is 3.91%.

In the case of `CCc1nc2c(OCc3ccc(C(F)(F)F)cc3)cccn2c1N(C)C(=O)CC(C)C`, the inhibition is 3.22%.

In the case of `COc1ccccc1C(=O)COC(=O)CSCC(=O)Nc1cc(C)on1`, the inhibition is 0.48%.

In the case of `O=C(CC(NC(=O)c1ccccc1)c1ccccc1)Nc1ccc(F)c(F)c1` (centres undefined), the inhibition was 6.57%.

Consider `CC(C)Oc1cc(F)ccc1-c1cc(C(=O)Nc2cccc(Cl)c2)[nH]n1`, for which the inhibition is -6.05%.

`COc1ccc(-c2c(-c3cc(OC)cc(OC)c3)n(C)c3ccc(-c4ccn[nH]4)cc23)cc1`: the inhibition was 7.03%.

Regarding `CC[C@@H]1CC2=C(C(=O)OC(C)(C)O2)[C@@H](CC)O1`, the inhibition was -4.34%.

For the compound `CC(=O)c1ccc(OCCCC(=O)Nc2ccc(C)c(S(=O)(=O)N3CCOCC3)c2)cc1`, the inhibition was 6.11%.

Regarding `Cc1ccc(C(=O)Cc2nnc(C)s2)cc1`, the inhibition was -0.99%.

Take `O=C(CN1C(=O)NC2(CCCCCC2)C1=O)NCc1cccs1`: the inhibition was -0.57%.

For the compound `Cc1nn(C)cc1N1C(=O)c2cccc3c(N)ccc(c23)C1=O`, the inhibition is 19.6% (active).

As to `O=C(NC1CCCCC1)c1ccc(CNc2c(N3CCOCC3)c(=O)c2=O)cc1`, the inhibition was -6.33%.

In the case of `N=c1n(Cc2ccc(Cl)cc2)c2ccccc2n1CC(O)c1ccco1` (centres undefined), the inhibition was 0.26%.

Take `CC(C)Cc1ccc(S(=O)(=O)N2CCN(C(=O)c3ccco3)CC2)cc1`: the inhibition is 0.21%.

Values taken from PubChem BioAssay AID720509 (The Scripps Research Institute Molecular Screening Center, 2013).
